According to PubChem BioAssay AID1159580 (chemical genetic matrix, 2015):
In all, about 5,500 compounds went through this assay and about 2,000 (36%) were called active. Another 18% or so got no clear call; they are omitted. Cut-off read from the data, not from the text of the source: active = normalized growth mostly below about 0.91 (no sharp cut-off); inconclusive = no clear call, values can overlap the other calls; inactive = mostly above about 0.92. The list shows a part of the results.

Experiment: chemical genetic growth profiling, strain panel (AID 1159580);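 note: tested at 20 µM; growth read once vehicle control cultures reached saturation at 30 °C; 1 = growth at the plate median or of vehicle wells; lower values mean less growth of the strain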
Details: S. cerevisiae deletion strains, growth OD

Measured: normalized growth

O=C(O)CCCC[C@@H]1CCSS1
inactive: locus YAL013W, strain DEP1, active compounds read low 0.962 | locus YAL040C, strain CLN3, active compounds read low 0.933 | locus YCL061C, strain MRC1 (second series), active compounds read low 0.979 | locus YDR150W, strain NUM1, active compounds read low 0.996 | locus YDR363W, strain ESC2, active compounds read low 0.971 | locus YER002W, strain NOP16, active compounds read low 0.968 | locus YGR229C, strain SMI1, active compounds read low 0.957 | locus YMR307W, strain GAS1, active compounds read low 0.962 | locus YNL153C, strain GIM3, active compounds read low 1.01 | locus YNL175C, strain NOP13, active compounds read low 0.979 | locus YNL197C, strain WHI3, active compounds read low 0.972 | locus YNL224C, strain SQS1, active compounds read low 0.977 | locus YOR083W, strain WHI5 (second series), active compounds read low 0.937 | locus YPL055C, strain LGE1, active compounds read low 0.989

NC(=O)CCCCC1CCSS1 (configuration not stated)
inactive: locus YHR030C, strain SLT2, active compounds read low 1.02 | locus YHR079C, strain IRE1, active compounds read low 0.976 | locus YJL095W, strain BCK1, active compounds read low 1.01 | locus YJR066W, strain TOR1, active compounds read low 0.955 | locus YLR113W, strain HOG1, active compounds read low 1.02 | locus YNL183C, strain NPR1, active compounds read low 0.966 | locus YOR231W, strain MKK1, active compounds read low 0.986 | locus YPL256C, strain CLN2, active compounds read low 1.01
